The results in this text go back to PubChem BioAssay (NCATS).

The nature of assay [1]: Cell Viability - N2a (AID 540).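 Further: plate controls were DMSO alone for no effect and tamoxifen control for full effect; nearly all actives have a fitted effect of over 45% in size.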 As to conditions: N2a mouse neuroblastoma cell viability; activity change, negative = cytotoxicity: at 92.2 µM (top of the series). The essentials: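 Mouse neuroblastoma N2a cells, 1500/well, exposed to compounds 40 h at 37 °C in complete medium. Viability measured as cellular ATP by CellTiter-Glo luminescence; AC50 from Hill fits of concentration-response.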

Assay [2] can be described thus: Cell Viability - LYMP2-025 (AID 976).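 Further: plate controls were DMSO only for no effect and tetraoctylammonium bromide control for full effect.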 The essentials:
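Human lymphoblastoid LYMP2-025 cells, 2500/well, exposed 24 h at 37 C in complete medium in 1536-well qHTS. Viability as cellular ATP by CellTiter-Glo luminescence; AC50 from Hill fits of concentration-response data.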

Assay [3] in a line: Cell Viability - LYMP2-010 (AID 981). Further: on the % scale 0 is the no-effect control and ±100 the full control effect; nearly all actives have a fitted effect of over 55% in size. Put shortly:
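Human lymphoblastoid LYMP2-010 cells (2500/well) treated 24 h at 37 C in complete medium; viability read as intracellular ATP by CellTiter-Glo luminescence. AC50 from Hill fits of concentration-response data; tetraoctylammonium bromide positive control.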

A short description of assay [4]: Cell Viability - LYMP2-018 (AID 985).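 Further: compound exposure lasted 24 hr at 37 °C; plate controls were DMSO only for no effect and tetraoctylammonium bromide at 92 µM for full effect; nearly all actives have a fitted effect of over 50% in size.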 The essentials: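 Human lymphoblastoid LYMP2-018 cells, 2500/well, settled 5 hr at 37 C then exposed to compound 24 hr at 37 C; intracellular ATP measured by CellTiter-Glo luminescence. AC50 from Hill-equation concentration-response fits.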
Assay [5] is described as follows: Cell Viability - LYMP2-022 (AID 987).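 Further: 0% = DMSO alone and full effect = tetraoctylammonium bromide at 92 µM; nearly all actives have a fitted effect of over 55% in size.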 The essentials: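 LYMP2-022 lymphoblastoid cells (2500/well, complete medium) were treated with compounds for 24 hours at 37 C; intracellular ATP was then read by CellTiter-Glo luminescence after 30 min at room temperature. AC50 values were derived from Hill-equation fits.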
Assay [6] deals with Peroxisome proliferator-activated receptor delta (Homo sapiens) (UniProt Q03181). Description: qHTS assay for small molecule agonists of peroxisome proliferator-activated receptor delta signaling (AID 588534; calls by dose curve;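 further: 0% = DMSO basal wells and 100% = positive control agonist at 10 µM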). Put shortly:
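Cells carrying a PPAR-delta beta-lactamase reporter were treated with compounds for 18 h at 37 °C in agonist mode. CCF4 fluorescence was read after 2 h; EC50 and efficacy from Hill fits.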
In general terms: In qHTS, concentration-response curves come from the screen itself.

Assay [7] addresses Peroxisome proliferator-activated receptor gamma (Homo sapiens) (UniProt P37231). Description: qHTS assay for small molecule antagonists of peroxisome proliferator-activated receptor gamma signaling (AID 588537; active means well fitted inhibition curve with a large enough effect in the signal ratio, with a control signal flat, not every such curve was filed as active; the % refers to the signal ratio; further: potency means the concentration at half of the fitted maximal effect). The essentials:
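Antagonist mode, beta-lactamase reporter in HEK293; charcoal/dextran FBS 1%; 3000 cells/well, 37 C 6-6.5 h; cpd titration + rosiglitazone 50 nM final, 16 h 37 C; CCF4, 2 h RT; 460/530 nm; Hill fit → IC50, efficacy.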

The target in assay [8] is Retinoic acid receptor RXR-alpha (Homo sapiens) (UniProt P19793). Description: qHTS assay for small molecule antagonists of retinoid X receptor alpha signaling (AID 588546; active means well fitted inhibition curve with a large enough effect in the signal ratio, with a control signal flat, not every such curve was filed as active; the % refers to the signal ratio;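 further: cells stimulated with 9-cis-retinoic acid as agonist; on the % scale 0 is the no-effect control and ±100 the full control effect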). As to conditions: HEK293T RXRa-UAS-bla, beta-lactamase ratio, antagonist mode. The essentials:
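Beta-lactamase reporter inhibition, read as CCF4 fluorescence ratio (ex 405, em 460/530 nm) after 2 h at RT. HEK293T UAS-bla cells, 2500/well, were stimulated with 9-cis-RA at 500 or 100 nM final alongside test compound for 18 h at 37 C.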

For assay [9], the target named is Thyroid hormone receptor beta (Homo sapiens) (UniProt P10828). Description: qHTS assay for small molecule antagonists of thyroid hormone receptor beta signaling (AID 588547; active means well fitted inhibition curve with a large enough effect in the signal ratio, with a control signal flat, not every such curve was filed as active; the % refers to the signal ratio;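 further: cells stimulated with 0.4 nM T3 agonist during compound exposure; on the % scale 0 is the no-effect control and ±100 the full control effect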). As to conditions: TR-UAS-bla HEK293, beta-lactamase ratio, antagonist mode, 18 h. The essentials: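 Inhibition of T3-driven (0.4nM final) beta-lactamase reporter activity was measured over 0.59 nM to 92 uM compound after 18 h at 37 C. The cells were GripTite HEK293 TR-UAS-bla in charcoal/dextran-stripped serum, with CCF4 ratio read-out and IC50 from Hill fits.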
Thyroid hormone receptor beta (Homo sapiens), sequence (P10828 whole entry, looked up): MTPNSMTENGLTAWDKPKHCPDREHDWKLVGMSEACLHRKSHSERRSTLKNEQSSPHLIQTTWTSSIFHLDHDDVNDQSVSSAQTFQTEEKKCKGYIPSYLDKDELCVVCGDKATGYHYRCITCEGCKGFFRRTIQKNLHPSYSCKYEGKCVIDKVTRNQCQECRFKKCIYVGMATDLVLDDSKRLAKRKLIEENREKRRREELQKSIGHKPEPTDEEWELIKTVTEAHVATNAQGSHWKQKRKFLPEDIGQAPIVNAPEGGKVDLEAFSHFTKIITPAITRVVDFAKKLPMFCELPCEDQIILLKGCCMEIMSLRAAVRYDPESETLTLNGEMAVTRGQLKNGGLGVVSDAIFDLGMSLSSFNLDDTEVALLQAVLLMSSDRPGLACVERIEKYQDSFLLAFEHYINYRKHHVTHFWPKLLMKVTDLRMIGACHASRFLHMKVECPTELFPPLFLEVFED

Assay [10] in a line: qHTS assay for small molecule agonists of the antioxidant response element (ARE) signaling pathway (AID 651741; active means well fitted activation curve with a large enough effect in the signal ratio; the % refers to the signal ratio; further: potency means the concentration at half of the fitted maximal effect; on activation: % of control where 0% means no effect). Put shortly:
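Quantitative HTS in HepG2 cells stably expressing an ARE-beta-lactamase reporter; 16 h compound exposure at 37 C, followed by 2 h room-temperature incubation with LiveBLAzer B/G FRET substrate and fluorescence measurement.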

A short description of assay [11]: qHTS assay for small molecule disruptors of the mitochondrial membrane potential - 1 hr assay (AID 651754; calls by dose curve; further: nearly all actives have a fitted effect of over 35% in size; further: potency means the concentration at half of the fitted maximal effect). The essentials:
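HepG2 cells, attached overnight, were exposed to compound for 1 hr at 37C, then stained 30 min with a potentiometric dye. Ratio of red aggregate (590nm) to green monomer (535nm) fluorescence reports membrane potential; collapse shifts signal toward green.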

Assay [12] can be described thus: qHTS assay for small molecule agonists of the antioxidant response element (ARE) signaling pathway measured by Nrf2-dependant transcriptional activity (AID 720636; active means well fitted curve in the direction sought with a large enough effect in the repeat runs; an effect the other way counts as inactive or inconclusive;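 further: HepG2 cells with an ARE-driven luciferase reporter; % of control where 0% means no effect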). Put shortly:
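Cells: ARE-luc HepG2 with Nrf2-responsive luciferase. Medium contained 1% dialyzed FBS. Compound exposure lasted 16 hr at 37 C and 5% CO2, followed by ONE-Glo luciferase detection.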

A short description of assay [13]: Cell Viability - MRC5 (AID 434; calls by dose curve;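 further: potency means the concentration at half of the fitted maximal effect; potency reflects cytotoxicity seen as loss of intracellular ATP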). Particulars: MRC5 lung fibroblast viability, qHTS. The essentials: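 qHTS cytotoxicity in human lung fibroblast MRC5 cells; 40 hr treatment, 37 °C; cellular ATP by luciferase luminescence; DMSO = 0%, 100 uM tamoxifen = 100% inhibition; Hill-fit AC50.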
Assay [14] deals with Estrogen receptor (Homo sapiens) (UniProt P03372). Description: qHTS assay for small molecule agonists of estrogen receptor alpha signaling (AID 588514; calls by dose curve; further: nearly all actives have a fitted effect of over 70% in size; further: potency means the concentration at half of the fitted maximal effect;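 on activation: 0% = vehicle only and 100% = reference agonist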). The essentials:
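ER-alpha-UAS-bla GripTite HEK293 cells, 5000/well in 2% charcoal/dextran-stripped FBS medium, treated with compound titrations 18 h at 37 C. CCF4 beta-lactamase read by fluorescence after 2 h RT; normalised to 20 nM 17-beta-estradiol (100%) and DMSO (0%), Hill fit for EC50 and efficacy.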

Assay [15] shares this target. Description: qHTS assay for small molecule antagonists of estrogen receptor alpha signaling (AID 588513; active means well fitted curve in the direction sought with a large enough effect in the signal ratio, with a control signal flat, not every such curve was filed as active; the % refers to the signal ratio; further: on the % scale 0 is the no-effect control and ±100 the full control effect). The essentials:
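ER-alpha-UAS-bla GripTite HEK 293 cells in medium with 2% charcoal/dextran-treated FBS were preincubated 4 h at 37 C, dosed with compound (1:2 titration), stimulated with 0.5nM 17-beta-estradiol for 18 h, then read by CCF4 beta-lactamase fluorescence.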

The target in assay [16] is Bile acid receptor (Homo sapiens) (UniProt Q96RI1). Description: qHTS assay for small molecule agonists of farnesoid X receptor signaling (AID 588527; calls by dose curve;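 further: 0% = vehicle basal and 100% = reference agonist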). As to conditions: HEK293T FXR-UAS-bla, beta-lactamase ratio, 16 h; stronger effect = higher value. Put shortly:
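Quantitative HTS used FXR-UAS-bla HEK293T cells with 16 h compound incubation at 37 C. EC50 values came from concentration-response curves normalized to chenodeoxycholic acid.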

The target of assay [17] is Nuclear receptor ROR-gamma (Homo sapiens) (UniProt P51449). The experiment in a line: qHTS assay for small molecule antagonists of the retinoid-related orphan receptor gamma (ROR-gamma) signaling pathway (AID 651802).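 Further: luciferase reporter luminescence driven by ROR response element; on the % scale 0 is the no-effect control and ±100 the full control effect; nearly all actives have a fitted effect of over 60% in size.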 Put shortly:
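CHO cells with TET-inducible ROR-gamma and RORE-luciferase reporter, dosed then doxycycline-induced. After 16 h at 37C, One-Glo luminescence read; decreased signal indicates antagonism.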

Assay [18] is described as follows: qHTS assay for small molecule antagonists of peroxisome proliferator-activated receptor delta signaling (AID 588535; active means well fitted inhibition curve with a large enough effect in the signal ratio, with a control signal flat, not every such curve was filed as active; the % refers to the signal ratio;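 on max response: cells co-treated with a PPAR-delta agonist as stimulator during compound exposure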). As to conditions: HEK293T PPARd-UAS-bla, beta-lactamase FRET ratio, 18 h; 460 nm channel. The essentials:
(§1)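 HEK293T PPAR-delta-UAS-bla cells, 4000/well, 2% charcoal/dextran FBS; 5 h 37 C; cpd titration; 18 h 37 C; CCF4 2 h RT; FI 460/530 nm; Hill fit → IC50, efficacy.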

Assay [19] addresses Peroxisome proliferator-activated receptor delta (Homo sapiens) (UniProt Q03181). The assay is described as above. Put shortly: as §1
A short description of assay [20]: Cell Viability - NIH 3T3 (AID 541).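 Further: plate controls were DMSO alone for no effect and tamoxifen positive control for full effect; nearly all actives have a fitted effect of over 25% in size.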 Particulars: NIH 3T3 cell viability, qHTS; activity change, negative = cytotoxicity: at 92.2 µM (top of the series). Put shortly:
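Mouse NIH 3T3 fibroblasts, 1000 cells/well, rested 5 hr at 37 °C, then exposed to compound for 40 hr at 37 °C in complete medium. Viability read as intracellular ATP by CellTiter-Glo luminescence; AC50 from Hill-equation fits of concentration-response data.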

Values joined by “and” are separate entries in the source; they are usually repeats but may differ in a detail not shown here. Equal entries are not always repeated. Records with an inconclusive call do not appear. Active and inactive are the calls of the source. Unless noted, the call rests on the fitted dose curve; in most records, active means well fitted curve in the direction sought with a large enough effect; inconclusive means small, poorly fitted or top-dose-only effect, or another doubt; inactive means no such curve, though single readings can be large; an effect the other way counts as inactive or inconclusive.

Peroxisome proliferator-activated receptor delta (Homo sapiens), sequence (Q03181 whole entry, looked up): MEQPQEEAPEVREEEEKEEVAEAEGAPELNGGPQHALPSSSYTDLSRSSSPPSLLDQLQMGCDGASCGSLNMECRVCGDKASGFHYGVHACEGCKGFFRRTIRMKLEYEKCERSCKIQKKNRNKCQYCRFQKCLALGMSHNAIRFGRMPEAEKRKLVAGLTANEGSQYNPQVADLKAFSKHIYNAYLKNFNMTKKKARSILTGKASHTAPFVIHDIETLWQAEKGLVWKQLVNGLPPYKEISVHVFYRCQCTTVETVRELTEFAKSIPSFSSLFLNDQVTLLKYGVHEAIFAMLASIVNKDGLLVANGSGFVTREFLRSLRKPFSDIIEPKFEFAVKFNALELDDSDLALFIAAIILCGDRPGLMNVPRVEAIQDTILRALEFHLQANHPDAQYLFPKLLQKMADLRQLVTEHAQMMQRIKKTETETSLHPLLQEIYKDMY
Nuclear receptor ROR-gamma (Homo sapiens), sequence (P51449 whole entry, looked up): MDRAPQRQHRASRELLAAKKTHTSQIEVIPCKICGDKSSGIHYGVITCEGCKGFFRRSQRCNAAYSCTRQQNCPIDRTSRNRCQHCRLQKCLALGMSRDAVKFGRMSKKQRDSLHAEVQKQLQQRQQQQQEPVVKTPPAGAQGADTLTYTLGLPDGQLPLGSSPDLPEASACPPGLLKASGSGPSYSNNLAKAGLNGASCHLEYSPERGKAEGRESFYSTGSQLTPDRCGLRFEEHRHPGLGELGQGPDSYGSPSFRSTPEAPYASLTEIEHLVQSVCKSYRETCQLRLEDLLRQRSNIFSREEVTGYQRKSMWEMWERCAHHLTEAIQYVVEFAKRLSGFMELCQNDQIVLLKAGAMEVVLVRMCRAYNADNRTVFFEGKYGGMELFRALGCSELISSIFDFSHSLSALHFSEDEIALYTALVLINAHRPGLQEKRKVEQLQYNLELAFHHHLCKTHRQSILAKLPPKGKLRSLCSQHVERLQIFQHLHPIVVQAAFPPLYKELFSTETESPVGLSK
Peroxisome proliferator-activated receptor gamma (Homo sapiens), sequence (P37231 whole entry, looked up): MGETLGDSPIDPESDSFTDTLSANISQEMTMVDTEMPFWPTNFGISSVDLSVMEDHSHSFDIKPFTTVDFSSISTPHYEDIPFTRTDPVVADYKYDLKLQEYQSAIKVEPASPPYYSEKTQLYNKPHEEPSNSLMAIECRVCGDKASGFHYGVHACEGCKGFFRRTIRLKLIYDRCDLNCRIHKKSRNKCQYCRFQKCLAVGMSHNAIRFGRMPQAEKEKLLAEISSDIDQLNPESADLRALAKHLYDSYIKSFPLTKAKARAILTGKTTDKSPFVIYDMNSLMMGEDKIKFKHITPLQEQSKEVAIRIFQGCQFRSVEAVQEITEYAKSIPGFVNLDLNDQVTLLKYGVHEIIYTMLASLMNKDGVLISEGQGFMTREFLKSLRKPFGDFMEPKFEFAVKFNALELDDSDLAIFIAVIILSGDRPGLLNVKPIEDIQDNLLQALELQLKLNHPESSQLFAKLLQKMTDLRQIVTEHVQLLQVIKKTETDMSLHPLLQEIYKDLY
Estrogen receptor (Homo sapiens), sequence (P03372 whole entry, looked up): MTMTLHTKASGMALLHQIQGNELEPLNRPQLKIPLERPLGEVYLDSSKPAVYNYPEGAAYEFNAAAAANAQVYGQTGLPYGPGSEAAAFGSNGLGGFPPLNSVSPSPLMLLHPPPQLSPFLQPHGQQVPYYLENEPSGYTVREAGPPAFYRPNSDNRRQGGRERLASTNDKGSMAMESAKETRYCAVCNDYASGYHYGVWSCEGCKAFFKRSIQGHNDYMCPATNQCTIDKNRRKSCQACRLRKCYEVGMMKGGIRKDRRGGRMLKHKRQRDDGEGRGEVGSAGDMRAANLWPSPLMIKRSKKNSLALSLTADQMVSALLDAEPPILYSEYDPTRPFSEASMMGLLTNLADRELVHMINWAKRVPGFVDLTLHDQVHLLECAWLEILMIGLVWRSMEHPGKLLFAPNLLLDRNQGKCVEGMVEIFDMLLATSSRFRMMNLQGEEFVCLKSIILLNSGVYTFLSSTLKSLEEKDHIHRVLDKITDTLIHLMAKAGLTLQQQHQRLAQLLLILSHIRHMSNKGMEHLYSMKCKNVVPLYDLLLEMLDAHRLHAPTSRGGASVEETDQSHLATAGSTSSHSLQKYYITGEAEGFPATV
Retinoic acid receptor RXR-alpha (Homo sapiens), sequence (P19793 whole entry, looked up): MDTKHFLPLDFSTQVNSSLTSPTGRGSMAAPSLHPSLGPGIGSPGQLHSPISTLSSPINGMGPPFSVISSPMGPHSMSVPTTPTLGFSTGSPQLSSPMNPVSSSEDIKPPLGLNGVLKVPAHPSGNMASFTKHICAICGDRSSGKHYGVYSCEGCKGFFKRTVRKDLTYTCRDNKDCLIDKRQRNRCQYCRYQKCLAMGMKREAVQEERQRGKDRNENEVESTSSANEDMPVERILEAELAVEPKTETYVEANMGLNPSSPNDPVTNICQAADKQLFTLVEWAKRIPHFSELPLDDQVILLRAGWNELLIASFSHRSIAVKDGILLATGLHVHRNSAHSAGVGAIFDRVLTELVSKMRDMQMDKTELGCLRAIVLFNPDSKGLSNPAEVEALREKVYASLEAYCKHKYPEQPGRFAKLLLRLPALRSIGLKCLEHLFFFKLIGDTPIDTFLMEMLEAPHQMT
Bile acid receptor (Homo sapiens), sequence (Q96RI1 whole entry, looked up): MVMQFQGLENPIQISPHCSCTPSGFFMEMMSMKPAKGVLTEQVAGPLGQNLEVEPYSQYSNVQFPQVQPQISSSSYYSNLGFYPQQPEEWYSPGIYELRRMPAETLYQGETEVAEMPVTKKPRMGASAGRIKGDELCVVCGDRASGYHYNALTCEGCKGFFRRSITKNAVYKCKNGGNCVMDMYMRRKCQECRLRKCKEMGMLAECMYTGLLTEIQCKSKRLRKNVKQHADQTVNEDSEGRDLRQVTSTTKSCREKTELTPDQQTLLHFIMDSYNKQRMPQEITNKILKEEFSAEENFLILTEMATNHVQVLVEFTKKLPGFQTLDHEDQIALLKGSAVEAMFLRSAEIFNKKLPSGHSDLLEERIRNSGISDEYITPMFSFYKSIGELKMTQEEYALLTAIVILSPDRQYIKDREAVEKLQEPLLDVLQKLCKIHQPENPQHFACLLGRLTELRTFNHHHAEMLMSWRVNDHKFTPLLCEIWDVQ

For `CC[N+](=O)[O-]`, the Potency entry in assay [1], in [2], in assay [3], in assay [4], in assay [5] and in assay [7] was “inactive” throughout. The Potency result in assay [10], in [11] and in [12] was “inactive” each time. Moreover, in assay [6], the molecule was called inactive. Also, the max response in assay [8] was 5.74% (inactive). For the same molecule, the activity change % (negative = inhibition) in assay [9] is -0.712% (inactive).

Regarding `Nc1ccc(Cc2ccc(N)c(Cl)c2)cc1Cl`, the values for the Potency in assay [13] and in assay [7] were > 92 µM (inactive) and 39.8 µM (active), respectively. Also, the Potency entry in assay [2], in assay [3], in assay [4], in assay [5], in assay [14] and in [11] was “inactive” each time. The Potency entry in [12] is “inactive”.

For `Brc1ccc(Oc2ccc(Br)cc2Br)c(Br)c1`, the Potency in assay [13] was > 92 µM (inactive). Besides, the Potency result in [3], in [4], in assay [5], in assay [15], in [14] and in assay [7] was “inactive” in each case. Moreover, the Potency entry in assay [17] and in assay [12] was “inactive” in each case. Besides, the activation in assay [16] was -1.06% (inactive). Also, in [9], the activity change % (negative = inhibition) is 4.48% (inactive).

For the molecule `Cc1ccc(OP(=O)(Oc2ccc(C)cc2)Oc2ccc(C)cc2)cc1`, the Potency was > 92 µM (inactive) in assay [13] and 9.44 µM (active) in assay [11]. Also, the Potency result in assay [2], in [3], in [4], in assay [5] and in assay [7] was “inactive” in each case. The call in assay [6] and in [19] was inactive. The max response in assay [18] is 2.39% and -12%; in [8], -1.31% (inactive) and -25.6% (inactive).

As for `Cc1cc(-c2ccc(N)c(C)c2)ccc1N`, the Potency result in [20], in assay [2], in assay [3], in [5], in [15] and in assay [7] was “inactive” throughout. Moreover, the Potency entry in [17] and in [12] was “inactive” each time. Also, the Potency in assay [14] is 22.4 µM (active); in assay [10] it was 12.2 µM (active) and 6.86 µM (active). In addition, the activity change % (negative = inhibition) in assay [9] is 4.51% (inactive) and -14.4% (inactive).

Regarding `CN(C)c1ccc(N(C)C)cc1`, the Potency entry in assay [2], in assay [15], in assay [14], in [7], in [11] and in assay [17] was “inactive” throughout. Moreover, the max response in [8] was 17.1% (inactive). In addition, in [10], the Potency is 42.2 µM (active).

`C/C=C/C=O`: the Potency result in assay [1], in [20], in [2], in assay [4], in assay [5] and in assay [7] was “inactive” each time. The Potency result in assay [17] and in assay [12] was “inactive” each time. The activity change % (negative = inhibition) in [9] is -1.85% (inactive).

`O=[N+]([O-])c1cc(Cl)c(Cl)c(Cl)c1`: in [13], the Potency was > 92 µM (inactive). The Potency entry in [1], in assay [2], in assay [3], in assay [4], in [5] and in assay [15] was “inactive” in each case. In addition, the Potency result in [14], in [11], in assay [17] and in [12] was “inactive” in each case. Moreover, the activity change, negative = cytotoxicity in [20] was -119% (active). Besides, the activation in assay [16] was -2.43% (inactive). In addition, the max response is 30.2% in assay [18] and -5.05% (inactive) in assay [8]. Besides, in assay [19], the result was inactive. Besides, in assay [9], the activity change % (negative = inhibition) was 3.05% (inactive).

For the molecule `c1ccoc1`, the Potency in assay [13] was > 92 µM (inactive). The Potency result in assay [1], in assay [20], in [2], in [3], in [4] and in assay [5] was “inactive” in each case. The Potency entry in [15], in [14], in assay [7] and in assay [11] was “inactive” each time. Also, the call in assay [6] was inactive. Also, the max response in assay [8] was -5.23% (inactive). In [9], the activity change % (negative = inhibition) was 20.3% (inactive).
